In the supplement of paper PMC6089552:
About 300 (9.4%) of roughly 3,200 compounds showed activity. Many of the other results were omitted from the sample, so actives are more common in it than they were.

Tested on: A673/TR/shEF
Assay: cell viability (LOESS-normalised, relative to median of negative controls) (log2 ratio); higher = more viable cells (less compound effect), active = hit call of the paper (over 3 MAD below the median)
Details: treatment time: 72 h
In short: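 A673/TR/shEF Ewing sarcoma cells (1,500 per well, 384-well plates) were grown with or without doxycycline to induce EWS-FLI1 shRNA knockdown, starting 24 h before compounds. Library compounds at two or more concentrations, with DMSO controls, were added for three days. Cell viability was read by CellTiter-Glo luminescence on an Envision reader, then LOESS-corrected per plate, divided by the median of negative controls and log2-transformed. Hits were wells at least three median absolute deviations from the median of all screened wells.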

[1] = 0.25 µM, library screen: screen1, EWS-FLI1 expression: high (no doxycycline)
[2] = 0.25 µM, library screen: screen1, EWS-FLI1 expression: low (doxycycline-induced shRNA knockdown)
[3] = 2.5 µM, library screen: screen1, EWS-FLI1 expression: high (no doxycycline)
[4] = 2.5 µM, library screen: screen1, EWS-FLI1 expression: low (doxycycline-induced shRNA knockdown)
[5] = 0.025 µM, library screen: screen1, EWS-FLI1 expression: high (no doxycycline)
[6] = 0.025 µM, library screen: screen1, EWS-FLI1 expression: low (doxycycline-induced shRNA knockdown)
[7] = 25 µM, library screen: screen1, EWS-FLI1 expression: high (no doxycycline)
[8] = 25 µM, library screen: screen1, EWS-FLI1 expression: low (doxycycline-induced shRNA knockdown)
[9] = 0.25 µM, library screen: screen2, EWS-FLI1 expression: high (no doxycycline)
[10] = 0.25 µM, library screen: screen2, EWS-FLI1 expression: low (doxycycline-induced shRNA knockdown)
[11] = 2.5 µM, library screen: screen2, EWS-FLI1 expression: high (no doxycycline)
[12] = 2.5 µM, library screen: screen2, EWS-FLI1 expression: low (doxycycline-induced shRNA knockdown)

O=C(O)C1(O)C[C@@H](O)C(O)[C@H](O)C1 (stereo partly drawn)
cell viability (log2) [1]: 0.068 (inactive) | cell viability (log2) [2]: -0.0312 (inactive) | cell viability (log2) [3]: 0.121 (inactive) | cell viability (log2) [4]: -0.0156 (inactive)

CC(=O)O[C@H]1C[C@@H](OC(C)=O)C(C)(C)[C@@H]2C[C@@H](OC(C)=O)[C@]3(C)[C@H](CC[C@@]4(C)[C@H](c5ccoc5)OC(=O)[C@H]5O[C@@]534)[C@@]12C
cell viability (log2) [1]: -0.0343 (inactive) | cell viability (log2) [2]: 0.0186 (inactive) | cell viability (log2) [3]: 0.075 (inactive) | cell viability (log2) [4]: 0.143 (inactive)

COc1cc(/C=C(\C#N)C(N)=O)cc(CSc2nc3ccccc3s2)c1O
cell viability (log2) [5]: 0.119 (inactive) | cell viability (log2) [6]: 0.0154 (inactive) | cell viability (log2) [1]: 0.2 (inactive) | cell viability (log2) [2]: -0.0796 (inactive) | cell viability (log2) [3]: 0.0235 (inactive) | cell viability (log2) [4]: 0.0635 (inactive) | cell viability (log2) [7]: -0.058 (inactive) | cell viability (log2) [8]: -0.0713 (inactive)

N#CC(C#N)=C(N)/C(C#N)=C/c1cc(O)c(O)c(O)c1
cell viability (log2) [5]: 0.289 | cell viability (log2) [6]: -0.0659 (inactive) | cell viability (log2) [1]: 0.296 | cell viability (log2) [2]: -0.0126 (inactive) | cell viability (log2) [9]: 0.21 (inactive) | cell viability (log2) [10]: 0.0773 (inactive) | cell viability (log2) [3]: -0.312 (active) | cell viability (log2) [4]: 0.0388 (inactive) | cell viability (log2) [11]: 0.23 (inactive) | cell viability (log2) [12]: 0.0527 (inactive) | cell viability (log2) [7]: -0.175 (active) | cell viability (log2) [8]: 0.0813 (inactive)

N#CC(C#N)=C(N)/C(C#N)=C/c1ccc2[nH]ccc2c1
cell viability (log2) [5]: 0.369 | cell viability (log2) [6]: 0.0769 (inactive) | cell viability (log2) [1]: 0.269 (inactive) | cell viability (log2) [2]: 0.0358 (inactive) | cell viability (log2) [3]: -0.421 (active) | cell viability (log2) [4]: 0.0519 (inactive) | cell viability (log2) [7]: -0.203 (active) | cell viability (log2) [8]: 0.0138 (inactive)

N#CC(C#N)=C(N)/C(C#N)=C/c1ccc(O)cc1
cell viability (log2) [9]: 0.137 (inactive) | cell viability (log2) [10]: 0.116 (inactive) | cell viability (log2) [11]: 0.199 (inactive) | cell viability (log2) [12]: 0.0447 (inactive)

CC(=O)Oc1ccc(O)cc1
cell viability (log2) [1]: -0.0255 (inactive) | cell viability (log2) [2]: 0.056 (inactive) | cell viability (log2) [3]: 0.0239 (inactive) | cell viability (log2) [4]: 0.00436 (inactive)

COC1=CC(=O)OC(CCc2ccc(OC)c(OC)c2)C1 (stereo not drawn)
cell viability (log2) [1]: 0.144 (inactive) | cell viability (log2) [2]: -0.00163 (inactive) | cell viability (log2) [3]: 0.181 (inactive) | cell viability (log2) [4]: 0.0406 (inactive)

COc1cc2occ(-c3ccc(O)cc3)c(=O)c2c(OC)c1O
cell viability (log2) [1]: 0.0883 (inactive) | cell viability (log2) [2]: 0.0895 (inactive) | cell viability (log2) [3]: 0.108 (inactive) | cell viability (log2) [4]: 0.0533 (inactive)

O=c1cccc2cc(O)c(O)c(O)c2c1O
cell viability (log2) [1]: -0.000737 (inactive) | cell viability (log2) [2]: -0.0453 (inactive) | cell viability (log2) [3]: 0.0367 (inactive) | cell viability (log2) [4]: 0.0294 (inactive)

COc1cc(OC)c2c(=O)c(OC)c(-c3ccc(OC)c(OC)c3)oc2c1
cell viability (log2) [1]: 0.019 (inactive) | cell viability (log2) [2]: 0.0595 (inactive) | cell viability (log2) [3]: 0.0902 (inactive) | cell viability (log2) [4]: -0.0343 (inactive)

O=C1Cc2c([nH]c3ccc([N+](=O)[O-])cc23)-c2ccccc2N1
cell viability (log2) [9]: 0.0426 (inactive) | cell viability (log2) [10]: 0.0802 (inactive) | cell viability (log2) [11]: -0.122 (active) | cell viability (log2) [12]: -0.312 (active)

O=C1Cc2c([nH]c3ccc(Br)cc23)-c2ccccc2N1
cell viability (log2) [9]: 0.148 (inactive) | cell viability (log2) [10]: 0.0907 (inactive) | cell viability (log2) [11]: 0.128 (inactive) | cell viability (log2) [12]: 0.118 (inactive)

O=c1c(-c2ccccc2)coc2cc(O)cc(O)c12
cell viability (log2) [1]: -0.0366 (inactive) | cell viability (log2) [2]: 0.014 (inactive) | cell viability (log2) [3]: 0.0821 (inactive) | cell viability (log2) [4]: 0.099 (inactive)

CC(C)N1C(=O)/C(=C\c2ccco2)SC1=S
cell viability (log2) [1]: 0.136 (inactive) | cell viability (log2) [2]: 0.0809 (inactive) | cell viability (log2) [3]: 0.114 (inactive) | cell viability (log2) [4]: 0.139 (inactive)

O=C(O[C@@H]1Cc2c(O)cc(O)cc2O[C@@H]1c1cc2cc([C@H]3Oc4cc(O)cc(O)c4C[C@H]3O)cc(=O)c(O)c2c(O)c1O)c1cc(O)c(O)c(O)c1
cell viability (log2) [1]: 0.115 (inactive) | cell viability (log2) [2]: 0.032 (inactive) | cell viability (log2) [3]: 0.00601 (inactive) | cell viability (log2) [4]: -0.0597 (inactive)

COC(=O)c1cc(=O)c(O)c2c(O)c(O)ccc2c1
cell viability (log2) [1]: 0.103 (inactive) | cell viability (log2) [2]: 0.0315 (inactive) | cell viability (log2) [3]: 0.145 (inactive) | cell viability (log2) [4]: 0.0325 (inactive)

COc1cc2cccc(OC)c(=O)c2c(OC)c1OC
cell viability (log2) [1]: 0.0955 (inactive) | cell viability (log2) [2]: 0.0427 (inactive) | cell viability (log2) [3]: 0.109 (inactive) | cell viability (log2) [4]: 0.0214 (inactive)

COC(=O)c1cc(OC)c(=O)c2c(OC)c(OC)ccc2c1
cell viability (log2) [1]: -0.0869 (active) | cell viability (log2) [2]: 0.0503 (inactive) | cell viability (log2) [3]: 0.0906 (inactive) | cell viability (log2) [4]: -0.0346 (inactive)

COc1ccccc1NC(=O)C1=C(C)NC(=O)NC1c1cccc(Cl)c1 (stereo not drawn)
cell viability (log2) [1]: 0.0986 (inactive) | cell viability (log2) [2]: 0.0367 (inactive) | cell viability (log2) [3]: 0.0178 (inactive) | cell viability (log2) [4]: 0.0125 (inactive)

CC(C)CCCCCOC(=O)COc1ccc(Cl)cc1Cl
cell viability (log2) [1]: 0.0385 (inactive) | cell viability (log2) [2]: 0.102 (inactive) | cell viability (log2) [3]: 0.111 (inactive) | cell viability (log2) [4]: -0.0211 (inactive)

CC1(C)C2CC(=O)[C@]3(C)C(CC[C@@]4(C)[C@H](C(=O)O)OC(=O)C5OC543)[C@@]2(C)[C@@H](O)C[C@H]1O (stereo partly drawn)
cell viability (log2) [1]: 0.0536 (inactive) | cell viability (log2) [2]: 0.0574 (inactive) | cell viability (log2) [3]: 0.0836 (inactive) | cell viability (log2) [4]: 0.107 (inactive)

Cc1cc(N2CCN(c3ncccn3)CC2)n2c(nc3ccccc32)c1C#N
cell viability (log2) [1]: 0.119 (inactive) | cell viability (log2) [2]: 0.0784 (inactive) | cell viability (log2) [3]: 0.108 (inactive) | cell viability (log2) [4]: 0.0845 (inactive)
